Test results taken from PubChem BioAssay AID463173 (ICCB-Longwood Screening Facility, Harvard Medical School, 2010).
In all, about 52,000 compounds went through this assay and about 4,300 (8.3%) were called active. For the sample, actives were picked, then their nearest neighbours and some compounds at random. A number with no mark means an inactive call. Cut-off read from the data, not from the text of the source: active = survival mostly below about 52% (no sharp cut-off); inactive = mostly above about 56%.

These compounds were tested on DeltatarO mutant (assay: S. aureus survival, RN4220 and DeltatarO strains – OD600, teichoic acid synthesis inhibitors, primary screen (AID 463173)). Conditions: S. aureus RN4220 wild type/DeltatarO growth, OD600, 18 h, stronger effect = lower value, screened at 18.75 µg/mL (by protocol).
In the case of `CCC(C#CCN1CCCCC1)(CC)OC(C)=O`, the survival is reported as 98%.
In the case of `Cc1ccccc1CN1C(=O)c2ccccc2Sc2ccc(C(=O)NC3CCCCC3)cc21`, the survival is reported as 71%.
Work on `CCn1cc2nc(SCc3ccccc3)n(Cc3ccc(C)cc3)c(=O)c2n1` yielded a survival of 93%.
In the case of `COc1cccc(NC(=O)C2CCCN2S(=O)(=O)c2ccc3c(c2)n(C)c(=O)c(=O)n3C)c1` (centres undefined), the survival is reported as 87%.
In the case of `O=C(Nc1cccs1)Nc1cc(C(F)(F)F)ccc1Cl`, the survival is reported as 11% (active).
`Cc1nc(-c2ccccc2)sc1-c1ccc(SCC(=O)NCc2ccc(F)cc2)nn1` showed a survival of 53%.
`CNC(=O)C1CCC(Cn2c(=O)c3sccc3n(CC(=O)NCc3ccc(C)cc3)c2=O)CC1` (centres undefined) was tested, and the survival was 80%.
For `Cc1ccc(C(=O)N/C(=C\c2cn(S(=O)(=O)N(C)C)c3ccccc23)C(=O)NCCCn2ccnc2)cc1`, the survival was 80%.
Work on `CC(C)c1noc(-c2ccccc2OCC(=O)Nc2cccc([N+](=O)[O-])c2)n1` yielded a survival of 62%.
With `Cc1ccc(OCCOCCn2c(-c3ccc(Cl)cc3)nc3ccccc3c2=O)cc1` the survival was 39% (active).
Work on `Clc1cccc(N2CCN(c3nc4ccccc4n4cnnc34)CC2)c1` yielded a survival of 62%.
In the case of `O=C(CN(c1ccc(Cl)c(C(F)(F)F)c1)S(=O)(=O)c1ccccc1)Nc1cccnc1`, the survival is reported as 47% (active).
`COc1ccc(-c2noc(N3CCC(C(=O)N4CCN(c5ccccc5OC)CC4)CC3)n2)cc1` gave a survival of 61%.
In the case of `Cc1ccc(C)c(N2CCN(Cc3nnc(-c4ccccc4)o3)CC2)c1`, the survival is reported as 91%.
Work on `COc1ccc(OC)c(CNC(=O)c2ccccc2NC(=O)c2nsc3ccccc23)c1` yielded a survival of 92%.
In the case of `COc1ccc(OCc2ccc(-c3nc(C#N)c(N4CCCCC4)o3)o2)cc1`, the survival is reported as 42% (active).
`CCOC(=O)c1ccc(NC(=O)c2cccc3c(=O)c4c([nH]c23)CCCC4)cc1` was tested, and the survival was 60%.
For `Cc1ccccc1C(=O)Nc1cccc(-c2nc3cccnc3s2)c1`, the survival was 81%.
Work on `Cc1cc(NC(=O)c2cccs2)cc(-c2nc3cc(Cl)ccc3o2)c1O` yielded a survival of 79%.
With `COc1ccccc1NC(=O)C1CCN(S(=O)(=O)c2cn(C)cn2)CC1` the survival was 69%.
`CCn1c(=O)c2sccc2n2c(CCC(=O)Nc3ccc(OC)c(Cl)c3)nnc12` gave a survival of 89%.
In the case of `Cc1ccn2c(Nc3ccc4c(c3)OCO4)c(-c3ccc(N(C)C)cc3)nc2c1`, the survival is reported as 101%.
In the case of `CCOc1ccc(C2CC(=O)Nc3cc4c(cc32)OCO4)cc1OC` (centres undefined), the survival is reported as 120%.
Work on `CCOC(=O)N1CCN(Cc2nc3cc(NC(=O)C(C)C)ccc3n2C(C)C)CC1` yielded a survival of 68%.
Compound `COC(=O)c1ccccc1NC(=O)Cn1cc(S(=O)(=O)Cc2ccccc2F)c2ccccc21` has a survival of 94%.
In the case of `N#Cc1cc2c(ccc3ccccc32)oc1=O`, the survival is reported as 71%.
`COc1ccc(CCNC(=O)CSc2nc3ccccc3nc2Cc2ccc(Cl)cc2)cc1OC` was tested, and the survival was 37% (active).
With `COc1ccc(CCN2C(=O)c3[nH]nc(-c4ccccc4O)c3C2c2ccc(OC)cc2)cc1` (centres undefined) the survival was 29% (active).
Work on `Cc1cccc(NS(=O)(=O)c2nnc(NC(=O)c3cccc(C)c3)s2)c1` yielded a survival of 61%.
`Cc1ccc(Cl)cc1NC(=O)C(=O)NCCc1sc(-c2ccc(F)cc2)nc1C` showed a survival of 90%.
`NNc1ccc2nnc(C(F)(F)F)n2n1` gave a survival of 73%.
Compound `Cc1cc(-c2ccccc2)nc2cc(C(=O)Nc3ccc(Cl)c(Cl)c3)nn12` has a survival of 52%.
In the case of `Cn1c(=O)[nH]c(=O)c2[nH]c(NCCO)nc21`, the survival is reported as 80%.
For `Cc1ccccc1Cn1nnc2c(=O)[nH]c(C3CCN(C(=O)c4ccccc4Cl)CC3)nc21`, the survival was 17% (active).
`CCC(C)NC(=O)CCCc1nnc2n(CC(C)C)c(=O)c3sccc3n12` (centres undefined) was tested, and the survival was 94%.
With `CCc1ccccc1NC(=O)c1noc2c1CC(C(C)(C)C)CC2` (centres undefined) the survival was -6% (active).
`CCCc1nc2sc3c(N4CCCCC4)ncnc3c2c2c1CCCC2` was tested, and the survival was 12% (active).
For `O=C(Nc1cccc(F)c1)c1oc2ccccc2c1NC(=O)C12CC3CC(CC(C3)C1)C2`, the survival was 72%.
`Cc1ccccc1OCCSc1nc2ccc(NC(=O)c3cccc(F)c3)cc2s1` showed a survival of 100%.
With `CCN(CC)c1ccc(NC(=O)c2cc(C)nc3c2c(C)nn3-c2cccc(F)c2)c(C)c1` the survival was 100%.
In the case of `COC(=O)c1ccc(NC(=O)CSc2ccc(-c3sc(-c4ccccc4)nc3C)nn2)cc1`, the survival is reported as 56% (active).
`O=C(NCc1cccnc1)C(=O)NCC(c1cccnc1)N1CCN(c2ccc(F)cc2)CC1` (centres undefined) showed a survival of 70%.
In the case of `Cc1ccc(NC(=O)/C(C#N)=C/c2cc(C)n(-c3ccc(Br)cc3)c2C)cc1C`, the survival is reported as 65%.
Work on `COC(=O)c1ccc(-n2c(/C=C/c3cc(OC)c(OC)c(OC)c3)nc3cc(Cl)ccc3c2=O)cc1` yielded a survival of 80%.
`COc1ccc(OCCCn2c(=O)oc3ccc(C)cc32)cc1` showed a survival of 39%.
`CCOC(=O)CSc1nc2c(sc3ccccc32)c(=O)n1CCO` was tested, and the survival was -5% (active).
Work on `Cc1ccc(S(=O)(=O)CCC(=O)Nc2ccc(Br)cc2C)cc1` yielded a survival of 85%.
For `CCCCNc1nc2c(c(=O)n(Cc3ccc(Cl)cc3)c(=O)n2C)n1C`, the survival was 56%.
Compound `CCOC(=O)c1oc2c(c1C)-c1nn(Cc3cccc(Cl)c3)cc1CC2` has a survival of 53%.
In the case of `CC(C)(C)OC(=O)N1CC=C2C(C1)C(c1cccc(F)c1)C(C#N)=C(N)C2(C#N)C#N` (centres undefined), the survival is reported as 79%.
In the case of `COc1ccc(-c2cc(C(=O)OC(C)C(=O)c3ccccc3)c3cccc(Cl)c3n2)cc1` (centres undefined), the survival is reported as 76%.
`CN1C(=O)Cc2cc(S(=O)(=O)N3CCN(c4cccc(C(F)(F)F)c4)CC3)ccc21` was tested, and the survival was 116%.
With `Cc1ccc(OC(=O)c2cc(-c3ccc4c(c3)OCCO4)on2)c(C)c1` the survival was -2% (active).
With `Cc1ccc2c(=O)cc(C(=O)Nc3ccc(S(=O)(=O)N(C)c4ccccc4)cc3)oc2c1C` the survival was 50% (active).
`Cc1ccc(-c2nc3ccccc3[nH]2)cc1NC(=O)C(C)C` gave a survival of 70%.
`CC(=O)Nc1nc2n(n1)C(c1ccc(F)cc1)C=C(c1ccc(Cl)cc1)N2` (centres undefined) was tested, and the survival was 59%.
Compound `COc1ccc(CCNC(=O)C2COc3ccccc3O2)cc1` (centres undefined) has a survival of 89%.
With `Nc1nc(SCc2ccccc2)ns1` the survival was 53%.
In the case of `CCOC(=O)c1cc(-c2ccccc2)n(CC(=O)NCc2ccc(C)cc2)c1C`, the survival is reported as 37% (active).
`O=S(=O)(c1ccc(Cl)cc1)c1nnn2c1nc(N1CCCCC1)c1sccc12` was tested, and the survival was 52%.
For `CC(=O)Nc1ccc(-c2cc(C(=O)O)c3c(-c4ccccc4)[nH]nc3n2)cc1`, the survival was 56%.
`Cc1ccccc1-c1noc(C(C)NC(=O)c2ccco2)n1` (centres undefined) was tested, and the survival was 79%.
`CCc1cccc2sc(N3CCN(C(=O)C4CC4)CC3)nc12` showed a survival of 94%.
With `O=C(c1ccc2c(c1)N(Cc1ccc(F)cc1)C(=O)c1ccccc1S2(=O)=O)N1CCC(Cc2ccccc2)CC1` the survival was 72%.
Compound `Cc1sc2ncn(CC(=O)Nc3ccc(C(C)C)cc3)c(=O)c2c1S(=O)(=O)N1CCN(c2ncccn2)CC1` has a survival of 59%.
In the case of `CC1=C(C(=O)Nc2ccccc2)C(c2ccc(C(=O)O)cc2)n2nc(SCC(=O)c3ccc(C)cc3)nc2N1` (centres undefined), the survival is reported as 82%.
`CCN1C(=O)CC(C(=O)NC)SC1=Nc1cc(Cl)c(O)c(Cl)c1` (centres undefined) was tested, and the survival was 75%.
`N#Cc1c(-n2ncnc2-c2ccccc2C(F)(F)F)sc2c1CCCCC2` was tested, and the survival was 6% (active).
`COc1ccc(CNC(=O)CCc2c(C)c3cc4c(C)coc4cc3oc2=O)cc1` showed a survival of 75%.
Compound `CCOc1nc(NC(=O)NS(=O)(=O)Oc2cccc(F)c2)nc(-c2ccccc2)n1` has a survival of 74%.
Compound `Cc1ccc(S(=O)(=O)c2nc(-c3cccc(C)c3)oc2N2CCN(c3ccccc3)CC2)cc1` has a survival of 114%.
With `CCOc1ccc(-c2cc(NC(=O)c3ccccc3)c(C(=O)OC)s2)cc1` the survival was 94%.
Compound `Cc1cc(C)c(NC(=O)c2cc(C)nc3c2c(C)nn3-c2cccc(F)c2)c(C)c1` has a survival of 94%.
`Cc1cc(C)c(NS(=O)(=O)c2ccc(-c3cnc(C4CC4)o3)cc2)c(C)c1` was tested, and the survival was 99%.
In the case of `Oc1ccc2ccccc2c1/C=N/c1nccs1`, the survival is reported as 81%.
With `CCOc1ccc(C(=O)CSc2nc3c(c(=O)n(C)c(=O)n3C)n2C(C)C)cc1` the survival was 77%.
`CCCNS(=O)(=O)c1ccc2[nH]c(=O)[nH]c2c1` was tested, and the survival was 96%.
`CCC(O)c1nc2ccccc2n1CCOc1cc(C)cc(C)c1` (centres undefined) was tested, and the survival was 100%.
Work on `COc1ccc(NC(=O)Cn2c(=O)oc3cc(S(=O)(=O)NC4CCCC4)ccc32)cc1OC` yielded a survival of 93%.
For `COc1ccc(NC(=O)c2cc(C3CC3)nc3c2c(C)nn3-c2ccccc2)cc1`, the survival was 53%.
`CC1(C)CC(=O)C(C=NCc2ccccc2)=C(O)C1` was tested, and the survival was 95%.
`NC(=O)C1CCN(S(=O)(=O)c2ccc(N3CCCCS3(=O)=O)cc2)CC1` gave a survival of 116%.
Compound `CC(C)n1c(N2CCN(Cc3ccc(Cl)cc3)CC2)nc2ccccc21` has a survival of 83%.
With `O=C(Nc1cccc(-c2nc3cccnc3s2)c1)c1cccc(Br)c1` the survival was 32% (active).
In the case of `COc1ccc(NC(=O)c2c(NC(=O)c3ccc(Br)cc3)sc3c2CCCC3)cc1`, the survival is reported as 169%.
With `COc1ccc(-c2oc3ncn4nc(-c5ccccc5O)nc4c3c2-c2ccc(OC)cc2)cc1` the survival was 62%.
`Cc1ccccc1CS(=O)(=O)Cc1ccc(C(=O)NCCc2ccc(Cl)cc2)o1` was tested, and the survival was 76%.
`Cc1ccc2nc(-c3c[nH]c4ccccc34)c(Nc3ccccc3C)n2c1` gave a survival of 96%.
In the case of `O=C(CSc1nc2c(oc3ccccc32)c(=O)n1Cc1ccco1)Nc1cccc(Cl)c1`, the survival is reported as 62%.
Work on `COc1ccc(N2CCN(C(=O)c3ccc4c(c3)N(Cc3cc(C)ccc3C)C(=O)c3ccccc3S4=O)CC2)cc1` (centres undefined) yielded a survival of 85%.
For `O=C(NCCC1=CCCCC1)C1CCN(C(=O)N2CCOc3ccc(Cl)cc32)CC1`, the survival was 47% (active).
Compound `COc1ccc(NC(=O)c2cn(CC(C)C)c(=O)c3cc(OC)c(OC)cc23)cc1Cl` has a survival of 50%.
`Cc1ccccc1Nc1nc(N)c(C(=O)c2ccccc2Cl)s1` was tested, and the survival was 92%.
For `COc1cc(C2c3c(-c4cc(C)ccc4O)n[nH]c3C(=O)N2Cc2cccnc2)cc(OC)c1OC` (centres undefined), the survival was 83%.
